From PubChem BioAssay (NCATS)
Records with an inconclusive call do not appear. Values without a mark were called inactive. The call rests on the fitted dose curve; in most records, active means well fitted curve in either direction with a large enough effect (not every such curve was filed as active); inconclusive means small, poorly fitted or top-dose-only effect, or another doubt; inactive means flat fitted curve, though single readings scatter.

Experiment: AP1 Signaling Pathway (AID 357);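 further: ME-180 reporter cells stimulated with EGF at its EC50 level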
Conditions: ME-180 (cervical carcinoma) AP-1-bla reporter, EGF-induced, beta-lactamase ratio, 5 h; at 17.2 µM (top of the series) unless noted
In short: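 Modulation of EGF-driven AP-1 transcription was assessed with a beta-lactamase reporter in ME-180 cells. Compound and EC50 EGF were co-incubated 5 hours at 37 °C before 2.5-hour CCF4 loading at room temperature and dual-emission reading.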
On the % scale 0 is the no-effect control and ±100 the full control effect.

Row | SMILES | activity change, negative = inhibition
1 | CCOC(=O)c1cc2c(=O)n3ccccc3nc2n(Cc2ccccc2Cl)c1=N | -18.6%
2 | CCn1cc(/C=N/O)c(C)n1 | -0.439%
3 | CCCNC1=C(C)C(=O)CC1 | 11.1%
4 | CCOC(=O)CC(=O)CSc1[nH]c(=O)cc(C)c1C#N | 8.86%
5 | Cc1[nH]nc2c1C(CCc1ccccc1)C(C#N)=C(N)O2 (stereo not drawn) | -6.35%
6 | O=C(O)C1CC(=O)N(Cc2cccs2)C1 (stereo not drawn) | -0.708%
7 | COc1ccc(C(=O)c2ccc(N3CCOCC3)cc2)c(OC)c1 | -17.3%
8 | O=c1cc(NCc2ccccc2)nc2n1CCCS2 | 5.41%

Experiment: NFAT Signaling Pathway (AID 444);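 further: carbachol stimulus at about its EC50 of 1 µM final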
Conditions: Jurkat NFAT-bla M1, carbachol, beta-lactamase ratio, 5 h; at 17.2 µM (top of the series) unless noted
In short: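 Jurkat cells with NFAT-driven β-lactamase reporter and co-expressed M1 receptor, stimulated with carbachol (final 1 uM, ~EC50), compound titration, 5 h at 37 °C. CCF4 loaded 1 h at RT; 460/530 nm ratio gave %activity and AC50.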

Row | SMILES | activity change, negative = inhibition
9 | O=C1CCC(=O)N1c1nc2nc(-c3ccccc3)cc(-c3ccccc3)n2n1 | 6.64%
10 | N#CCCN(C(=O)c1ccco1)c1ccccc1 | 2.26%
11 | Cn1c(=O)c2c(nc(Br)n2Cc2ccc3ccccc3c2)n(C)c1=O | -13.6%
12 | Cc1c(NS(=O)(=O)c2cccc3nsnc23)c(=O)n(-c2ccccc2)n1C | -7.17%
13 | Cc1[nH]nc(-c2ccc(O)cc2O)c1Oc1ccccc1 | -25.7%
14 | Nc1nnnn1/N=C/c1cccc(Oc2ccccc2)c1 | -18.6%
15 | O=C(O)C(O)c1ccco1 (stereo not drawn) | -2.98%
16 | COc1ccccc1-n1c(=O)c2c3c(sc2n2c(SC)nnc12)CCC3 | -21.2%
17 | O=S1(=O)C[C@@H](N2CCOCC2)[C@H](N2CCOCC2)C1 | 6.36%
18 | COC(=O)c1[nH]c(C)c(/C(O)=C2\C(=O)C(=O)N(CCN3CCOCC3)C2c2cccnc2)c1C (stereo not drawn) | -7.81%
19 | COc1ccc(-n2c(=O)c3c4c(sc3n3c(C)nnc23)CC(C)CC4)cc1 (stereo not drawn) | -0.396%
20 | Cc1ccc(-c2nnc(OCCN3CCOCC3)c3ccccc23)cc1 | 5.38%
21 | O=C(Nc1ccccc1C(=O)NCCCn1ccnc1)c1ccccc1 | 5.76%
22 | CCn1c(SC(C)C(=O)O)nc2sc3c(c2c1=O)CCC3 (stereo not drawn) | 17.5%
23 | C=CCOC(=O)C1=C(C)NC(SCC(=O)Nc2ccc(C)c(Cl)c2)=C(C#N)C1c1ccco1 (stereo not drawn) | 7.32%
24 | O=C(Oc1ccccc1N1C(=O)CCC1=O)c1ccco1 | 8.69%
25 | CC1(C)SC2[C@H](NC(=O)C(NC(=O)N3CCNC3=O)c3ccccc3)C(=O)N2C1C(=O)O (stereo partly drawn) | 7.62%
26 | Cc1c(C2Nc3ccccc3NC3=C2C(=O)CC(C)(C)C3)cnn1C (stereo not drawn) | -5.95%
27 | COc1cccc(N2CCN(C3CC(=O)N(c4cccc(Cl)c4)C3=O)CC2)c1 (stereo not drawn) | 12.6%
28 | COc1ccc(OC)c(C2C(C#N)=C(N)Oc3cc(C)n(Cc4ccccn4)c(=O)c32)c1 (stereo not drawn) | -20.4%

Row | SMILES | activity change, negative = inhibition
29 | COC(=O)c1[nH]c2cc(OC)ccc2c1NC(=O)CN1CCC(C(N)=O)CC1 | -2.98%
30 | CCCC(=O)Nn1cnc2c(c1=O)C1(CCCC1)Cc1ccccc1-2 | -0.237%
31 | COc1ccc(Cn2c(CCCO)nc3ccccc32)cc1OC | 3.22%
32 | CCOC(=O)Cc1nnc(Nc2cccc(O)c2)c2ccccc12 | -6.58%
33 | COc1ccc(C2=Nn3c(nnc3-c3cccnc3)SC2)cc1OC | -23%
34 | CCOc1ccc(C2=Nn3c(nnc3-c3cccnc3)SC2)cc1 | -2.85%
35 | Cc1ccc(C2/C(=C(/O)c3cnn(-c4ccccc4)c3C)C(=O)C(=O)N2CCN2CCOCC2)o1 (stereo not drawn) | 16.8%
36 | Cc1nn(C)cc1/C=N/O | -0.64%
37 | CCSc1nc(N)c2c3c(sc2n1)CCC3 | -2.96%
38 | COn1c(SC2CCCCC2)nc2ccccc2c1=O | 7.75%
39 | Cc1nn(CC(=O)N2CCOCC2)c(=O)c2ccccc12 | 8.23%
40 | CC1(C)CC(=O)C2=C(C1)OC(N)=C(C#N)C2C1C=CCCC1 (stereo not drawn) | 24.4%
41 | CCOC(=O)c1cc2c(=O)n3ccccc3nc2n(Cc2ccccc2Cl)c1=N | 1.14%
42 | CCn1cc(/C=N/O)c(C)n1 | -4.37%
43 | CCCNC1=C(C)C(=O)CC1 | -5.45%
44 | CCOC(=O)CC(=O)CSc1[nH]c(=O)cc(C)c1C#N | 2.85%
45 | Cc1[nH]nc2c1C(CCc1ccccc1)C(C#N)=C(N)O2 (stereo not drawn) | 10.3%
46 | O=C(O)C1CC(=O)N(Cc2cccs2)C1 (stereo not drawn) | -5.3%
47 | COc1ccc(C(=O)c2ccc(N3CCOCC3)cc2)c(OC)c1 | 13.3%
48 | O=c1cc(NCc2ccccc2)nc2n1CCCS2 | 19%
